Test results from PubChem BioAssay AID1159580 (chemical genetic matrix, 2015).
Screen size: about 5,500 compounds; about 2,000 (36%) were called active. Not shown: some 18% with an inconclusive outcome. Rule as the data show it: active = normalized growth mostly below about 0.91 (no sharp cut-off); inconclusive = no clear call, values can overlap the other calls; inactive = mostly above about 0.92. Some of the results follow.

Experiment: chemical genetic growth profiling, strain panel (AID 1159580);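 also: tested at 20 µM; growth read once vehicle control cultures reached saturation at 30 °C; 1 = growth at the plate median or of vehicle wells; lower values mean less growth of the strain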
Settings: growth OD

Measured: normalized growth

CC1C[C@H]2CC(=O)[C@H]3CCCN4CCC[C@H]2[C@]34C1 (stereo partly specified)
inactive: S. cerevisiae deletion strains, locus YAL021C, strain ccr4, stronger effect = lower value 1.01 | S. cerevisiae deletion strains, locus YAL026C, strain drs2, stronger effect = lower value 1.01 | S. cerevisiae deletion strains, locus YAL030W, strain snc1, stronger effect = lower value 1 | S. cerevisiae deletion strains, locus YBL061C, strain skt5, stronger effect = lower value 1.01 | S. cerevisiae deletion strains, locus YBR009C, strain hhf1, stronger effect = lower value 1 | S. cerevisiae deletion strains, locus YBR021W, strain FUR4, stronger effect = lower value 0.996 | S. cerevisiae deletion strains, locus YBR023C, strain chs3, stronger effect = lower value 1.02 | S. cerevisiae deletion strains, locus YBR171W, strain sec66, stronger effect = lower value 0.996 | S. cerevisiae deletion strains, locus YBR229C, strain ROT2, stronger effect = lower value 1 | S. cerevisiae deletion strains, locus YBR231C, strain swc5, stronger effect = lower value 0.993 | S. cerevisiae deletion strains, locus YBR279W, strain paf1, stronger effect = lower value 1.02 | S. cerevisiae deletion strains, locus YCL011C, strain gbp2, stronger effect = lower value 1.02 | S. cerevisiae deletion strains, locus YCL016C, strain dcc1, stronger effect = lower value 1.02 | S. cerevisiae deletion strains, locus YCL029C, strain bik1, stronger effect = lower value 1.02 | S. cerevisiae deletion strains, locus YCL061C, strain MRC1, stronger effect = lower value 1.01 | S. cerevisiae deletion strains, locus YCL069W, strain vba3, stronger effect = lower value 1.01 | S. cerevisiae deletion strains, locus YCR088W, strain abp1, stronger effect = lower value 1.01 | S. cerevisiae deletion strains, locus YDL005C, strain med2, stronger effect = lower value 1.01 | S. cerevisiae deletion strains, locus YDL035C, strain GPR1, stronger effect = lower value 1.03 | S. cerevisiae deletion strains, locus YDL040C, strain nat1, stronger effect = lower value 1.01 | S. cerevisiae deletion strains, locus YDL074C, strain BRE1, stronger effect = lower value 1.03 | S. cerevisiae deletion strains, locus YDL101C, strain DUN1, stronger effect = lower value 1.02 | S. cerevisiae deletion strains, locus YDL134C, strain PPH21, stronger effect = lower value 1.01 | S. cerevisiae deletion strains, locus YDL185W, strain tfp1, stronger effect = lower value 1.02 | S. cerevisiae deletion strains, locus YDL192W, strain arf1, stronger effect = lower value 1.02 | S. cerevisiae deletion strains, locus YDR001C, strain nth1, stronger effect = lower value 1.01 | S. cerevisiae deletion strains, locus YDR069C, strain doa4, stronger effect = lower value 1.02 | S. cerevisiae deletion strains, locus YDR101C, strain arx1, stronger effect = lower value 1.03 | S. cerevisiae deletion strains, locus YDR137W, strain rgp1, stronger effect = lower value 1.03 | S. cerevisiae deletion strains, locus YDR150W, strain NUM1, stronger effect = lower value 1 | S. cerevisiae deletion strains, locus YDR159W, strain sac3, stronger effect = lower value 1 | S. cerevisiae deletion strains, locus YDR162C, strain NBP2, stronger effect = lower value 1.03 | S. cerevisiae deletion strains, locus YDR195W, strain ref2 0.993 | S. cerevisiae deletion strains, locus YDR297W, strain sur2, stronger effect = lower value 1 | S. cerevisiae deletion strains, locus YDR318W, strain mcm21, stronger effect = lower value 1.02 | S. cerevisiae deletion strains, locus YDR334W, strain swr1, stronger effect = lower value 1 | S. cerevisiae deletion strains, locus YDR335W, strain msn5, stronger effect = lower value 1.01 | S. cerevisiae deletion strains, locus YDR388W, stronger effect = lower value 1.01 | S. cerevisiae deletion strains, locus YDR392W, strain spt3, stronger effect = lower value 0.954 | S. cerevisiae deletion strains, locus YDR502C, strain sam2, stronger effect = lower value 1.01 | S. cerevisiae deletion strains, locus YEL003W, strain gim4, stronger effect = lower value 1.01 | S. cerevisiae deletion strains, locus YEL037C, strain rad23, stronger effect = lower value 1.01 | S. cerevisiae deletion strains, locus YEL061C, strain CIN8 (second series), stronger effect = lower value 1.01 | S. cerevisiae deletion strains, locus YEL061C, strain CIN8, stronger effect = lower value 1.01 | S. cerevisiae deletion strains, locus YER015W, strain faa2, stronger effect = lower value 1.02 | S. cerevisiae deletion strains, locus YER016W, strain bim1, stronger effect = lower value 1.01 | S. cerevisiae deletion strains, locus YER110C, stronger effect = lower value 1.02 | S. cerevisiae deletion strains, locus YER111C, strain swi4, stronger effect = lower value 1 | S. cerevisiae deletion strains, locus YER155C, strain BEM2 (second series), stronger effect = lower value 1.04 | S. cerevisiae deletion strains, locus YER155C, strain BEM2, stronger effect = lower value 0.989 | S. cerevisiae deletion strains, locus YER167W, strain BCK2, stronger effect = lower value 1.01 | S. cerevisiae deletion strains, locus YFR010W, strain ubp6, stronger effect = lower value 1.01 | S. cerevisiae deletion strains, locus YGL078C, strain dbp3, stronger effect = lower value 1.01 | S. cerevisiae deletion strains, locus YGL086W, strain mad1, stronger effect = lower value 1.02 | S. cerevisiae deletion strains, locus YGL167C, strain pmr1, stronger effect = lower value 1.01 | S. cerevisiae deletion strains, locus YGL173C, strain kem1, stronger effect = lower value 1.01 | S. cerevisiae deletion strains, locus YGL227W, strain vid30, stronger effect = lower value 1.01 | S. cerevisiae deletion strains, locus YGL240W, strain doc1, stronger effect = lower value 0.996 | S. cerevisiae deletion strains, locus YGL248W, strain PDE1, stronger effect = lower value 1.01 | S. cerevisiae deletion strains, locus YGL253W, strain hxk2, stronger effect = lower value 1 | S. cerevisiae deletion strains, locus YGR135W, strain pre9, stronger effect = lower value 1.01 | S. cerevisiae deletion strains, locus YGR252W, strain gcn5, stronger effect = lower value 0.999 | S. cerevisiae deletion strains, locus YHR013C, strain ard1, stronger effect = lower value 1.02 | S. cerevisiae deletion strains, locus YHR027C, strain rpn1, stronger effect = lower value 1 | S. cerevisiae deletion strains, locus YHR030C, strain SLT2, stronger effect = lower value 1 | S. cerevisiae deletion strains, locus YHR079C, strain IRE1 (second series), stronger effect = lower value 1.01 | S. cerevisiae deletion strains, locus YHR094C, strain hxt1, stronger effect = lower value 1.02 | S. cerevisiae deletion strains, locus YHR129C, strain ARP1, stronger effect = lower value 1.01 | S. cerevisiae deletion strains, locus YHR142W, strain chs7, stronger effect = lower value 1.02 | S. cerevisiae deletion strains, locus YHR200W, strain rpn10, stronger effect = lower value 1.02 | S. cerevisiae deletion strains, locus YIL066C, strain RNR3, stronger effect = lower value 1.01 | S. cerevisiae deletion strains, locus YIL073C, strain SPO22, stronger effect = lower value 1.06 | S. cerevisiae deletion strains, locus YIL125W, strain kgd1, stronger effect = lower value 1.02 | S. cerevisiae deletion strains, locus YIR030C, strain dcg1, stronger effect = lower value 1.02 | S. cerevisiae deletion strains, locus YJL092W, strain hpr5, stronger effect = lower value 1.01 | S. cerevisiae deletion strains, locus YJL095W, strain BCK1 (second series), stronger effect = lower value 1.01 | S. cerevisiae deletion strains, locus YJL095W, strain BCK1, stronger effect = lower value 1.04 | S. cerevisiae deletion strains, locus YJL115W, strain asf1, stronger effect = lower value 1.01 | S. cerevisiae deletion strains, locus YJL129C, strain trk1, stronger effect = lower value 1.02 | S. cerevisiae deletion strains, locus YJL134W, strain LCB3, stronger effect = lower value 0.994 | S. cerevisiae deletion strains, locus YJL154C, strain vps35, stronger effect = lower value 1.02 | S. cerevisiae deletion strains, locus YJL164C, strain tpk1, stronger effect = lower value 1.01 | S. cerevisiae deletion strains, locus YJL166W, strain qcr8, stronger effect = lower value 1.01 | S. cerevisiae deletion strains, locus YJL168C, strain set2, stronger effect = lower value 1.01 | S. cerevisiae deletion strains, locus YJL187C, strain SWE1 (second series), stronger effect = lower value 1.03 | S. cerevisiae deletion strains, locus YJL187C, strain SWE1, stronger effect = lower value 1 | S. cerevisiae deletion strains, locus YJR043C, strain POL32, stronger effect = lower value 1 | S. cerevisiae deletion strains, locus YKL009W, strain mrt4, stronger effect = lower value 1.03 | S. cerevisiae deletion strains, locus YKL068W, stronger effect = lower value 1.01 | S. cerevisiae deletion strains, locus YKL085W, strain MDH1 (second series), stronger effect = lower value 1 | S. cerevisiae deletion strains, locus YKL085W, strain MDH1, stronger effect = lower value 1 | S. cerevisiae deletion strains, locus YKL160W, strain elf1, stronger effect = lower value 1.02 | S. cerevisiae deletion strains, locus YKL190W, strain CNB1, stronger effect = lower value 0.989 | S. cerevisiae deletion strains, locus YKR001C, strain vps1, stronger effect = lower value 1.02 | S. cerevisiae deletion strains, locus YKR026C, strain gcn3, stronger effect = lower value 1.01 | S. cerevisiae deletion strains, locus YKR091W, strain srl3, stronger effect = lower value 1.02 | S. cerevisiae deletion strains, locus YLL001W, strain dnm1, stronger effect = lower value 1.01 | S. cerevisiae deletion strains, locus YLL026W, stronger effect = lower value 1 | S. cerevisiae deletion strains, locus YLL041C, strain sdh2, stronger effect = lower value 1.01 | S. cerevisiae deletion strains, locus YLR027C, strain aat2, stronger effect = lower value 1.01 | S. cerevisiae deletion strains, locus YLR039C, strain RIC1, stronger effect = lower value 1.04 | S. cerevisiae deletion strains, locus YLR058C, strain SHM2, stronger effect = lower value 1.02 | S. cerevisiae deletion strains, locus YLR102C, strain apc9, stronger effect = lower value 1.02 | S. cerevisiae deletion strains, locus YLR221C, strain rsa3, stronger effect = lower value 1.02 | S. cerevisiae deletion strains, locus YLR258W, strain gsy2, stronger effect = lower value 1.03 | S. cerevisiae deletion strains, locus YLR262C, strain YPT6 (second series), stronger effect = lower value 1.01 | S. cerevisiae deletion strains, locus YLR262C, strain YPT6, stronger effect = lower value 1.12 | S. cerevisiae deletion strains, locus YLR268W, strain sec22, stronger effect = lower value 1.04 | S. cerevisiae deletion strains, locus YLR320W, strain mms22, stronger effect = lower value 1.02 | S. cerevisiae deletion strains, locus YLR330W, strain CHS5, stronger effect = lower value 1 | S. cerevisiae deletion strains, locus YLR342W, strain FKS1 (second series), stronger effect = lower value 0.993 | S. cerevisiae deletion strains, locus YLR342W, strain FKS1, stronger effect = lower value 1.02 | S. cerevisiae deletion strains, locus YLR357W, strain rsc2, stronger effect = lower value 0.995 | S. cerevisiae deletion strains, locus YLR370C, strain arc18, stronger effect = lower value 1.02 | S. cerevisiae deletion strains, locus YLR371W, strain rom2, stronger effect = lower value 1.02 | S. cerevisiae deletion strains, locus YLR384C, strain iki3, stronger effect = lower value 1.02 | S. cerevisiae deletion strains, locus YLR418C, strain cdc73, stronger effect = lower value 1.02 | S. cerevisiae deletion strains, locus YML016C, strain PPZ1, stronger effect = lower value 1.01 | S. cerevisiae deletion strains, locus YML032C, strain rad52, stronger effect = lower value 1.01 | S. cerevisiae deletion strains, locus YML120C, strain ndi1, stronger effect = lower value 1.01 | S. cerevisiae deletion strains, locus YML124C, strain tub3, stronger effect = lower value 1.01 | S. cerevisiae deletion strains, locus YMR058W, strain fet3, stronger effect = lower value 1.01 | S. cerevisiae deletion strains, locus YMR078C, strain ctf18, stronger effect = lower value 1.03 | S. cerevisiae deletion strains, locus YMR125W, strain sto1, stronger effect = lower value 1.01 | S. cerevisiae deletion strains, locus YMR129W, stronger effect = lower value 1.01 | S. cerevisiae deletion strains, locus YMR205C, strain PFK2, stronger effect = lower value 1.02 | S. cerevisiae deletion strains, locus YMR223W, strain ubp8, stronger effect = lower value 1.02 | S. cerevisiae deletion strains, locus YMR231W, strain pep5, stronger effect = lower value 1 | S. cerevisiae deletion strains, locus YMR307W, strain GAS1, stronger effect = lower value 1.01 | S. cerevisiae deletion strains, locus YNL067W, strain RPL9B, stronger effect = lower value 1.03 | S. cerevisiae deletion strains, locus YNL071W, strain lat1, stronger effect = lower value 1.02 | S. cerevisiae deletion strains, locus YNL128W, strain TEP1, stronger effect = lower value 1.03 | S. cerevisiae deletion strains, locus YNL153C, strain GIM3, stronger effect = lower value 1.01 | S. cerevisiae deletion strains, locus YNL209W, strain ssb2, stronger effect = lower value 1.01 | S. cerevisiae deletion strains, locus YNL233W, strain BNI4, stronger effect = lower value 1.03 | S. cerevisiae deletion strains, locus YNL248C, strain rpa49, stronger effect = lower value 0.998 | S. cerevisiae deletion strains, locus YNL250W, strain rad50, stronger effect = lower value 1.05 | S. cerevisiae deletion strains, locus YNL271C, strain bni1, stronger effect = lower value 1.03 | S. cerevisiae deletion strains, locus YNL298W, strain CLA4, stronger effect = lower value 1.01 | S. cerevisiae deletion strains, locus YNL307C, strain MCK1, stronger effect = lower value 1.04 | S. cerevisiae deletion strains, locus YNL322C, strain KRE1 (second series), stronger effect = lower value 1 | S. cerevisiae deletion strains, locus YNL322C, strain KRE1, stronger effect = lower value 1 | S. cerevisiae deletion strains, locus YNR049C, strain mso1, stronger effect = lower value 1.03 | S. cerevisiae deletion strains, locus YNR052C, strain pop2, stronger effect = lower value 1.02 | S. cerevisiae deletion strains, locus YOL012C, strain htz1 1.55 | S. cerevisiae deletion strains, locus YOL147C, strain pex11, stronger effect = lower value 1.02 | S. cerevisiae deletion strains, locus YOR001W, strain rrp6, stronger effect = lower value 1.02 | S. cerevisiae deletion strains, locus YOR061W, strain CKA2, stronger effect = lower value 1.01 | S. cerevisiae deletion strains, locus YOR069W, strain VPS5, stronger effect = lower value 1.01 | S. cerevisiae deletion strains, locus YOR070C, strain gyp1, stronger effect = lower value 1.03 | S. cerevisiae deletion strains, locus YOR080W, strain dia2, stronger effect = lower value 1 | S. cerevisiae deletion strains, locus YOR083W, strain WHI5, stronger effect = lower value 1.02 | S. cerevisiae deletion strains, locus YOR106W, strain vam3, stronger effect = lower value 1.02 | S. cerevisiae deletion strains, locus YOR136W, strain idh2, stronger effect = lower value 1.03 | S. cerevisiae deletion strains, locus YOR144C, strain elg1, stronger effect = lower value 1 | S. cerevisiae deletion strains, locus YOR184W, strain ser1, stronger effect = lower value 1.01 | S. cerevisiae deletion strains, locus YOR265W, strain rbl2, stronger effect = lower value 1 | S. cerevisiae deletion strains, locus YOR270C, strain vph1, stronger effect = lower value 1.05 | S. cerevisiae deletion strains, locus YOR290C, strain snf2, stronger effect = lower value 1.01 | S. cerevisiae deletion strains, locus YOR316C, strain cot1, stronger effect = lower value 1.02 | S. cerevisiae deletion strains, locus YPL051W, strain arl3, stronger effect = lower value 1 | S. cerevisiae deletion strains, locus YPL055C, strain LGE1, stronger effect = lower value 1.03 | S. cerevisiae deletion strains, locus YPL078C, strain atp4, stronger effect = lower value 1.01 | S. cerevisiae deletion strains, locus YPL106C, strain sse1, stronger effect = lower value 0.997 | S. cerevisiae deletion strains, locus YPL240C, strain hsp82, stronger effect = lower value 0.998 | S. cerevisiae deletion strains, locus YPR119W, strain clb2, stronger effect = lower value 1.02 | S. cerevisiae deletion strains, locus YPR141C, strain kar3, stronger effect = lower value 1.02 | S. cerevisiae deletion strains, locus YPR163C, strain tif3, stronger effect = lower value 1.02 | S. cerevisiae deletion strains, locus YPR167C, strain met16, stronger effect = lower value 1.02 | S. cerevisiae deletion strains, strain wtn01, stronger effect = lower value 1.02 | S. cerevisiae strains, strain wild type, stronger effect = lower value 1.01
